# p97 inhibitor: inhibitors of human p97 ATPase, primary screen, biochemical; inhibition, % at 8 µM; AID 1481, 2009; 0.42% of 220,000 active; recombinant p97 ATPase, Kinase-Glo ATP luminescence, 3 h; Transitional endoplasmic reticulum ATPase (Homo sapiens), P55072; in the data active = inhibition above about 15%;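 note: 0% = DMSO vehicle and 100% = wells lacking enzyme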
# Target sequence (P55072 whole entry, looked up): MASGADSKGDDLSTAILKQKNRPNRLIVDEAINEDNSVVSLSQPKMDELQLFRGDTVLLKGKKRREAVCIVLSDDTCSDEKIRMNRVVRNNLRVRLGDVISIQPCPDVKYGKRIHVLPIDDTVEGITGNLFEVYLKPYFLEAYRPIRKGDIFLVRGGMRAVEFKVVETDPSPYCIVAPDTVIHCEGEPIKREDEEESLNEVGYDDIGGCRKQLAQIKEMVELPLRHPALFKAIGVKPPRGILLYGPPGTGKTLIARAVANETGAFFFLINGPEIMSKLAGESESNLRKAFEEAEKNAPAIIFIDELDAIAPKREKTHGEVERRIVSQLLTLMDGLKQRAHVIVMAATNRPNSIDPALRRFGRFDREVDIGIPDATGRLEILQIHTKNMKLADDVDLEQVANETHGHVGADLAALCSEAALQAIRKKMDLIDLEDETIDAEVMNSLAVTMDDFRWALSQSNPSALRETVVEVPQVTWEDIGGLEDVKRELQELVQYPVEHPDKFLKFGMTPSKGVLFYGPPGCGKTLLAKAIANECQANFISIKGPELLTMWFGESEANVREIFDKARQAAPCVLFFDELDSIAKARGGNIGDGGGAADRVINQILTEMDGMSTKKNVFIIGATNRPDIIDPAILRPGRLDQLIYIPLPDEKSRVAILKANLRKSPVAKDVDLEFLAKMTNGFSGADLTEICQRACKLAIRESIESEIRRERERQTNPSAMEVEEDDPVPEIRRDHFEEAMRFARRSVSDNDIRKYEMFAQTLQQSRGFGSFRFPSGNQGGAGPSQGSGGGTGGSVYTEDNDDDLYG
# HSV augment: enhancers of HSV replication in host cells, fold increase, host cell viability; AID 1956, 2009; 0.005% of 220,000 active; maximum fold increase; HSV replication augmentation in cells; in the data active = maximum fold increase above about 1.5; inconclusive = no clear call, values can overlap the other calls; tested in PC3 cells
# Wee1 degr inh: Wee1 degradation inhibitors, primary screen, cell-based, HeLa, Wee1K328M-luciferase, luminescence; HeLa Luc-Wee1K328M stability; 100% = proteasome inhibitor MG132 effect; reporter increase, % at 5 µM; AID 1321, 2008; 1.2% of 220,000 active;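 active = activation above the mean of all tested compounds plus 3 SD, set per screening run, cut at about 8.8% in these data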;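 note: cells exposed to compound for 20 h before luminescence read; 0% = DMSO alone and 100% = MG132 at 30 µM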
# Hsp70 act: Hsp70 transcriptional activators, primary screen, cell-based, HeLa, Hsp70 promoter luciferase, luminescence, 10 µM; HeLa Hsp70 promoter luciferase reporter; scaled: vehicle 0, proteasome-inhibitor control 100%; activation, % at 10 µM; 0.04% of 200,000 active; AID 1203, 2008;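 active = activation above the mean across all tested compounds plus 3 SD, cutoff set per campaign, cut at about 5.5% in these data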;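 note: 100% = MG132 at 30 µM as the positive control and 0% = DMSO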
# Redox H2O2 prof: compounds producing H2O2 with reducing agent – biochemical, NIH compound library profiling, artefact control for MLSCN library redox annotation, primary screen; DTT-dependent redox cycling H2O2, phenol red/HRP absorbance; 100% = 100 µM peroxide control, 0% = buffer; activation, % at 10 µM; 0.03% of 200,000 active;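 active = activation of at least 50% relative to the plate's high and low controls in the primary single-dose screen; inactive = activation below 50%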;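 note: compound incubated with DTT at 0.8 mM final as the reducing agent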
# DTT redox conf: redox cycling H2O2 generation, confirmed; EC50, µM; AID 1234; shares compounds with Redox H2O2 prof; 40% of 60 active; DTT-dependent redox cycling H2O2, phenol red-HRP absorbance;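 active = EC50 under a set limit for hydrogen peroxide production with the reducing agent DTT present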
# Hsp70 act DR: Hsp70 transcriptional activators, dose response, cell-based, HeLa, Hsp70 promoter luciferase, luminescence, triplicate; shares compounds with Hsp70 act; calls only at 99 µM; HeLa hsp70.1pr-luc reporter; 10% of 70 active; AID 1252, 2008;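 active = over 50% activation at some tested dose; inactive = under 50% activation at every tested dose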
# p97 confirm: p97 ATPase inhibitors, retest, confirmation, biochemical; shares compounds with p97 inhibitor; inhibition, % at 8 µM; recombinant p97 ATPase, Kinase-Glo ATP luminescence; 44% of 760 active;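 active = percent inhibition of p97 ATPase above a set limit, the primary screen's mean plus 3 SD, cut at about 15% in these data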;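 note: 0% = DMSO wells and 100% = wells lacking p97 protein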
# * hit, by the source's call; i = inactive; ? = inconclusive; . = not tested or not shown; + = active, no number. This is a sample that favours compounds with a hit; in the whole collection about 1.6% have one here.
SMILES,p97 inhibitor,HSV augment,Wee1 degr inh,Hsp70 act,Redox H2O2 prof,others
CCCc1nc2c(=O)n(C)c(=O)nc-2n(C)n1,32*,i,-4,0,128*,DTT redox conf=1.5*;p97 confirm=29*
CCCNC(=O)Cn1nc(C(F)(F)F)c2c1CCC2,1,i,-4,0,-1,
CCCCn1c(NS(=O)(=O)c2ccc(C)cc2)c(S(=O)(=O)c2ccccc2)c2nc3ccccc3nc21,24*,i,0,0,97*,DTT redox conf=>50;p97 confirm=39*
COc1cccc(NC(=S)NC(C)c2ccc(OC)c(OC)c2)c1 (configuration not stated),5,i,1,0,0,
COc1ccc(/C=C/C(=O)c2cc(F)ccc2OC(=O)c2ccccc2OC)cc1OC,1,i,4,9.9*,-1,Hsp70 act DR=i
CC(C)(C)OC(=O)N/N=C/c1ccc(Br)cc1,-1,i,-4,0,0,
O=C(O)c1cccc(S(=O)(=O)Nc2ccc([N+](=O)[O-])cc2O)c1,6,i,-1,.,.,
CC(C)c1ccc(S(=O)(=O)/N=C2/C=C(Sc3ncn[nH]3)C(=O)c3ccccc32)cc1,22*,i,-4,0,93*,DTT redox conf=13*
CCCCCOC(=O)Nc1ccc(S(=O)(=O)Nn2cnnc2)cc1,-1,i,0,0,-3,
Cc1ccc(C(C(=O)NC(C)(C)C)N(Cc2ccco2)C(=O)Cn2nnc(-c3cccs3)n2)cc1 (configuration not stated),0,i,-1,0,1,
CCCCn1c(NC(=O)c2ccccc2Cl)c(C#N)c2nc3ccccc3nc21,29*,?,0,0,311*,DTT redox conf=>50;p97 confirm=40*
Clc1ccc(C2=NNC(=NCc3ccccc3)SC2)cc1,-2,i,2,0,-1,
Cn1c(SCC(=O)NNC(=S)Nc2ccccc2)nnc1-c1ccccc1,1,i,2,.,.,
CNC(=O)c1ccccc1NC(=O)C1CC(=O)N(c2ccc(OC)cc2)C1 (configuration not stated),2,i,-2,0,1,
Cc1cc(C)nc(SCc2nnc(SCC(=O)Nc3cc(C(F)(F)F)ccc3Cl)o2)n1,1,i,0,5.7*,0,Hsp70 act DR=i
COc1ccc(C(CNC(=O)c2cc3ccccc3o2)N2CCCCC2)cc1 (configuration not stated),1,i,6,9.3*,-2,Hsp70 act DR=i
Cc1cccc(NC(=O)/C(C#N)=C\c2ccc(C(=O)O)cc2)c1,5,i,3,0,-1,
COc1ccc(NC(=O)/C(Cl)=C(/Cl)S(=O)Cc2ccc(Cl)cc2)cn1 (configuration not stated),20*,i,13*,43*,10,Hsp70 act DR=i
CN(C1=C(NC(=O)c2ccc(Cl)cc2)C(=O)c2ccccc2C1=O)c1ccccc1,-3,i,1,-1,1,
Cc1ccc(S(=O)(=O)/N=C2/C=C(Sc3ncn[nH]3)C(=O)c3ccccc32)cc1,23*,i,-4,0,120*,DTT redox conf=12*
O=C(N/N=C/c1cccc2nccnc12)c1ccccc1O,1,i,2,.,.,
Cc1ccc(-n2c(Cl)c(Cl)nc(Cl)c2=O)cc1,3,i,4,6.4*,1,Hsp70 act DR=i
O=C(COC(=O)c1ccccc1OCc1ccccc1Cl)NC1CC1,-3,i,0,0,88*,DTT redox conf=>50
O=C(CSc1nnnn1C1CCCC1)NCc1cccs1,4,i,-4,0,-1,
N#C/C(=C/c1ccc(N2CCCCCC2)o1)c1ccc(Cl)cc1,0,i,3,6.3*,1,Hsp70 act DR=i
Cc1[nH]c2ccccc2c1C(=O)C(=O)NCCC1=CCCCC1,-5,i,0,0,0,

# Screening data (PubChem)
